From PubChem BioAssay
MPTP block = mitochondrial permeability transition pore inhibitors, primary screen, biochemical, isolated mouse mitochondria, absorbance | Ca2+ swelling absorbance, 30 min | inhibition, % at 10 µM | 360,000 tested, 1.4% active | AID 602449, 2012;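 active = inhibition of 50% or more, scaled per plate between neutral and stimulator controls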;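 also: 0% = DMSO wells given calcium and 100% = 1 mM EGTA wells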
CRFR2-BP ag = agonists of CRF-BP/CRF-R2 complex, primary screen, cell-based, HEK293, calcium dye fluorescence, uHTS; CRF-binding protein / CRF receptor 2 complex (human); calcium dye fluorescence (FLIPR); percent of saturating CRF peptide response; activation, % at 13.2 µM; 350,000 tested, 0.46% active; AID 588473, 2011;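 active = activation of at least 50%, plus an integration ratio under a set limit after plate pattern correction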;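 also: plate controls were neutral control wells without compound for no effect and CRF at EC100 for full effect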
ANO1 activ = TMEM16A chloride channel activators or potentiators, primary screen, cell-based, HTS. Anoctamin-1 (Mus musculus), Q8BHY3. HEK293 TMEM16A/YFP-H148Q/I152L, iodide quench fluorescence; active compounds read low. B-score at 10 µM. 340,000 tested, 0.3% active. AID 623877, 2012;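 active = fluorescence-ratio B-score plate-corrected deviation score at least 3 library SD below zero, with starting fluorescence score within 5 deviations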;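 also: channel opened by trigger with iodide after compound preincubation; score built on the fluorescence ratio of max minus min over baseline; more negative score means more quench and so TMEM16A activation or potentiation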
GRIN3A LBD mod = binders of NR3A ligand-binding domain, primary screen, biophysical, differential scanning fluorimetry, uHTS; 340,000 tested, 2.5% active; Glutamate receptor ionotropic, NMDA 3A (GRIN3A) ligand-binding domain; Tm shift relative to glycine control, % at 25 µM; AID 1259313, 2017; NR3A LBD differential scanning fluorimetry, Tm shift; 0% = protein alone, 100% = glycine-bound protein;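 active = melting temperature shift of at least 10% of the positive control shift, at one fixed dose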
TMEM16A inh = TMEM16A chloride channel inhibitors, primary screen, cell-based, HTS; Anoctamin-1 (Mus musculus), Q8BHY3; HEK293 TMEM16A/YFP iodide influx fluorescence, ionomycin; normalized B-score (activity score, 25-100; higher = stronger inhibition) at 10 µM; 310,000 tested, 1.2% active;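 active = ratio plate-corrected score three or more library SD toward inhibition, starting fluorescence score within five deviations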;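 also: score derived from kinetic fluorescence span divided by baseline fluorescence per well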
CRFR2-BP antag = antagonists of CRF-BP/CRF-R2 complex, primary screen, cell-based, HEK293, calcium dye fluorescence, uHTS. CRF-induced calcium fluorescence. inhibition, % at 11.8 µM. 350,000 tested, 0.59% active. AID 588475, 2011;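 active = inhibition of the ligand-induced calcium signal above about 50% at the single tested concentration, limit read from the data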
* marks the source's active call; other numbers are inactive results; i = inactive; . = no result given. Shown are actives, neighbours in structure and some others; about 5.1% of the full set was active somewhere.

SMILES | MPTP block | CRFR2-BP ag | ANO1 activ | GRIN3A LBD mod | TMEM16A inh | CRFR2-BP antag
C=CCn1cnc2c(c1=O)c1nc3ccccc3nc1n2/N=C/c1cccc(OC)c1OC | 1.4 | 0.1 | i | -1.5 | i | 54.0*
Cc1ccc(S(=O)(=O)N(CC(=O)NC2CC3CCC2C3)c2ccccc2)cc1 (configuration not stated) | 0.9 | -0.8 | . | . | . | 5.8
CC1CCCN(S(=O)(=O)c2ccc3c(c2)OCCO3)C1 (configuration not stated) | -1.0 | -2.2 | . | . | . | 6.9
O=C(Nc1ccon1)c1ccc(OC2CCCC2)cc1 | 8.8 | -3.8 | i | 22.9* | i | -44.2
O=C(COc1ccc(Cl)cc1Cl)Nc1ccccc1F | 1.7 | 3.4 | i | -0.6 | i | 125.1*
COc1cccc(CNc2nc3cc(-c4ccc(OC)cc4C)sc3c(=O)n2C)c1 | -0.9 | . | . | . | . | .
O=[N+]([O-])c1cc(Cl)ccc1NCCNc1ncc(C(F)(F)F)cc1Cl | 0.9 | -3.0 | i | 14.3* | i | 2.7
CC(=O)/C(C#N)=C1\NC(=O)C(Cc2ccc(C)c(C)c2)S1 (configuration not stated) | 17.1 | 7.6 | i | -9.2 | 25* | 37.7
CCCCn1c(SCc2c(C)noc2C)nc2cc(S(N)(=O)=O)ccc21 | -1.1 | -0.3 | i | 2.4 | i | 54.0*
CCCS(=O)(=O)NC(=O)C1(C)CCCN(C(=O)/C=C/c2ccccc2)C1 (configuration not stated) | -0.1 | . | . | . | . | .
O=C1C2(CCCC13COC(c1ccc(O)cc1)OC3)COC(c1ccc(O)cc1)OC2 (configuration not stated) | . | 2.2 | . | 26.0* | i | 0.2
CN(C)CCCNC(=O)C[C@H]1C[C@H](C(=O)N2CCOCC2)[C@@]2(C)c3[nH]c4ccc(Cl)cc4c3CCN2C1=O | -1.1 | 0.6 | . | 0.2 | . | 95.4*
O=C(Nc1ccc(Cl)cc1)c1ccc2ncsc2c1 | 2.0 | 1.9 | i | 23.9* | i | -2.0
Cn1nc(C(=O)NNC(=O)CCc2ccccc2Cl)c2ccccc2c1=O | -0.9 | -1.0 | i | 0.7 | i | 24.9
COc1ccc(C(C)(C)C)cc1NC(=O)c1ccccc1-n1cnnn1 | -0.2 | -4.4 | i | 0.5 | . | -0.5
COc1ccc(OC)c(-c2c3cc(O)c(=O)cc-3oc3cc(O)c(O)cc23)c1 | 15.4 | 145.3* | i | -17.4 | i | -71.4
Cc1ccc(NC(=O)COc2ncnc3ccccc23)cc1S(=O)(=O)N1CCOCC1 | -0.2 | 1.7 | i | -10.7 | i | 13.5
C/C(=N\OC(=O)c1cccc(C)c1)c1sc(-c2ccccc2)nc1C | -0.2 | 5.8 | i | 18.2* | i | 4.2
Cc1c(N2C(=O)/C(=C/c3ccc(N(C)C)cc3)N(C)C2=S)c(=O)n(-c2ccccc2)n1C | 10.2 | 23.3 | -7.97* | -1.0 | . | -14.9
Cc1ccc(C)c(NC(=S)NCCc2c[nH]c3ccccc23)c1 | 29.2 | -1.2 | i | 2.9 | i | 3.3
O=C(NCC(c1ccco1)N1CCCC1)c1cc2cc(Cl)ccc2o1 (configuration not stated) | -0.4 | 57.0* | i | 0.4 | . | -26.7
COc1ccc(/C=C/C(=O)Nc2ccc(OC)nc2)cc1 | 1.8 | -1.1 | i | 26.1* | i | -12.2
CN(C)c1ccc(-c2noc(C3CCN(S(=O)(=O)c4cccc(Cl)c4)CC3)n2)cc1 | 1.5 | 0.3 | i | 2.4 | i | 13.7
Cc1cccc(C(=O)Oc2ccc3ccc(O)cc3c2)c1 | -1.3 | 2.6 | i | -7.9 | i | 2.6
O=C(Nc1ccccc1)c1nc[nH]c1C(=O)NCCCCCCNC(=O)c1[nH]cnc1C(=O)Nc1ccccc1 | -0.5 | 3.3 | i | 13.5* | . | -10.0
SMILES | MPTP block | CRFR2-BP ag | ANO1 activ | GRIN3A LBD mod | TMEM16A inh | CRFR2-BP antag
Cc1cc(=O)n2nc(N3CCCC(C(=O)NCc4ccccc4Cl)C3)sc2n1 (configuration not stated) | 0.5 | 0.0 | i | -0.7 | i | -3.1
COc1ccc(NC(=S)N2CCN(c3ccc4c(c3)C3CCN(C(=O)OCc5ccccc5)C4C3)CC2)c(OC)c1 (configuration not stated) | -0.9 | . | . | . | . | .
Cc1ccc(C(=O)Nn2cnnc2)cc1 | 1.6 | -2.3 | i | 0.9 | i | 7.8
O=C(O)c1cccc(-c2ccc(/C=c3/sc4nc5ccccc5n4c3=O)o2)c1 | 3.2 | 68.8* | i | 4.1 | i | -54.8
Cc1ccccc1NC(c1cccc(Cl)c1)c1nnnn1C1CCCCC1 (configuration not stated) | 1.3 | 0.6 | i | 12.6* | i | -10.4
COc1cc(C(F)(F)F)c(C(=O)N(C)Cc2cccc(Cl)c2)cn1 | 1.7 | 0.4 | i | 13.9* | i | -4.8
COc1ccc(CN(C)C(=O)C(CCSC)NS(=O)(=O)c2ccc3c(c2)OCCO3)c(OC)c1OC (configuration not stated) | -0.1 | -1.8 | i | -0.8 | . | -6.0
CCOC(=O)c1cnc2ccc(C)cc2c1Sc1ccc(F)cc1 | 1.5 | 0.8 | i | 18.7* | i | -10.0
CN(C)c1ncc(S(=O)(=O)c2ccccc2)c(-c2ccc(Cl)cc2Cl)n1 | 0.9 | 0.4 | i | 0.3 | i | 30.9
Cc1ccc(CNC(=O)c2cccc3c2C(=O)c2ccc(N4CCOCC4)cc2S3(=O)=O)cc1 | -0.9 | 10.7 | i | 2.4 | . | 18.5
O=S(=O)(c1ccc(S(=O)(=O)N(Cc2ccco2)Cc2ccccc2Cl)cc1)N1CCCC1 | 2.7 | 7.4 | -12.5* | -0.1 | i | -9.8
CC(C)C[C@H]1CNC(=S)N1C[C@H]1CCCN1C[C@H](Cc1ccc(O)cc1)N1C[C@H](CC(C)C)N(CCc2ccccc2)C1=S | -0.5 | . | . | . | . | .
Cn1cc[nH]c1=S | 3.0 | 2.6 | -12.6* | -0.5 | . | -52.0
Cc1cc2[nH]c(=S)[nH]c2cc1C | 0.7 | -2.8 | i | 1.6 | i | -4.8
Nc1ncnc2c1ncn2[C@@H]1O[C@H](CNC(=O)[C@@H]2CCN2)[C@@H](O)[C@H]1O | -1.3 | -1.8 | . | 15.4* | . | -0.6
Cc1ccccc1CN(C)CC(=O)Nc1ccccc1-c1ccccc1 | 2.7 | -1.1 | i | 22.5* | i | -19.9
COCc1cc(C)nc2sc(C(=O)Nc3cccc(OC)c3)c(N)c12 | 0.9 | 0.3 | i | 2.2 | i | 1.6
